# Screens from PubChem BioAssay.
# Compounds with a hit are over-represented: about 7.3% of the library has one in this group of screens.
# SMN2 splice enh: qHTS Assay for Enhancers of SMN2 Splice Variant Expression; 210,000 compounds, 2.8% hits; HEK293 SMN2-luciferase splicing reporter, luminescence, 30-36 h; Potency, µM (doses to about 46.1 µM), for inactives: top-dose activity change, positive = activation, actives largely listed as activators; note: % of control where 0% means no effect; nearly all actives have a fitted effect of over 55% in size
#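 qHTS luciferase splicing reporter: luminescence rises when SMN2 exon 7 is included in transfected HEK293 cells. Compound exposure lasted 30-36 h at 37C, with 4.5 mM final sodium butyrate as control, followed by a ONE-Glo read.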
# NPC1 promoter act: qHTS Assay for NPC1 Promoter Activators; Huh7 NPC1 promoter luciferase reporter, 24 h; Potency, µM (highest dose often 9.22 µM), without a hit: at the top dose activation, usual class: activators; AID 485313, 2010; 320,000 compounds, 2.4% hits; note: % of control where 0% means no effect; nearly all actives have a fitted effect of over 60% in size
#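 Stably transfected Huh7 (NPC1 promoter→luciferase), 1500 cells/well in Opti-MEM + 10% FBS, 2 h settle, then compound 24 h at 37 °C. Luminescence after 10 min with Amplite reagent.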
# FLuc counter: qHTS profiling assay for firefly luciferase inhibitor/activator using purifed enzyme and Km concentrations of substrates (counterscreen for miR-21 project) | 360,000 compounds, 6.9% hits | purified FLuc, Km substrates, luminescence inhibition | Luciferin 4-monooxygenase (Photinus pyralis), P08659 | Potency, µM (series often up to 57.5 µM), inactives show top-dose activity change, negative = inhibition, actives largely listed as inhibitors;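 note: plate controls were vehicle for no effect and reference inhibitor for full effect; nearly all actives have a fitted effect of over 55% in size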
# Target sequence (P08659 whole entry, looked up): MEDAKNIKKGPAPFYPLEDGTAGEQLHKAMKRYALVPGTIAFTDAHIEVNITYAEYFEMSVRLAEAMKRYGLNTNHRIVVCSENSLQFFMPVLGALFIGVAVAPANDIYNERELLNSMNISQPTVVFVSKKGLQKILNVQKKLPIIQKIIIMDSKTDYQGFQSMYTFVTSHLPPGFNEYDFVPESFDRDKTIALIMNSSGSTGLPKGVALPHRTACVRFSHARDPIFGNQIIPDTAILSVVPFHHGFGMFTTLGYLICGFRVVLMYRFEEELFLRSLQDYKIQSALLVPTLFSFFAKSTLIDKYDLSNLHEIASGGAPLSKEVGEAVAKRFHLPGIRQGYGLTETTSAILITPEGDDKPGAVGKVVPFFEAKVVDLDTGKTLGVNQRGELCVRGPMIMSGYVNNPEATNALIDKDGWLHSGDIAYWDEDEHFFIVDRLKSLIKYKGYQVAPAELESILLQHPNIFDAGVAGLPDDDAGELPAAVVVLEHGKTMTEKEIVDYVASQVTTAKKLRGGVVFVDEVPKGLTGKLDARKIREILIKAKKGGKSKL
#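 Biochemical qHTS of compounds, final roughly 60 µM downward over six points, against 10 nM purified firefly luciferase using Km concentrations of substrates (10 uM D-luciferin, 10 uM ATP) in Tris acetate pH 7.5 buffer; luminescence output.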
# p53 reactivation: qHTS assay for re-activators of p53 using a Luc reporter. H1299 p53-A138V BP100-luciferase reporter, luminescence, 24 h. Potency, µM (highest dose often 92.2 µM), without a hit: at the top dose activity change, positive = activation, usual class: activators. 320,000 compounds, 0.063% hits. AID 504706, 2011; note: % of control where 0% means no effect; nearly all actives have a fitted effect of over 45% in size
#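 p53-null H1299 cells stably carrying temperature-sensitive p53-A138V and a BP100-luciferase reporter were pinned with compounds (4-point, 1:5 series) and held 24 hrs at 37 deg C. Luminescence was read 10 min after detection reagent.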
# Rab9 promoter act: qHTS Assay for Rab9 Promoter Activators | Huh7 Rab9 promoter-luciferase reporter, luminescence, 24 h | Potency, µM (highest dose often 9.22 µM), without a hit: top-dose activation, negative = inhibition, hits mostly activators | 320,000 compounds, 2.8% hits; note: % of control where 0% means no effect; nearly all actives have a fitted effect of over 60% in size
#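 Promoter activation is measured as luciferase luminescence in Huh7 cells stably transfected with a Rab9 promoter–luciferase construct, following 24 h compound exposure at 37 °C and 10 min reagent incubation at ambient temperature.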
# ELG1 genotox: qHTS screen for small molecules that induce genotoxicity in human embryonic kidney (HEK293T) cells expressing luciferase-tagged ELG1 | HEK293T ELG1-luciferase reporter, luminescence, 16 h | Potency, µM (highest dose often 46 µM), for inactives: at the highest dose activity change, positive = activation, actives largely listed as activators | 330,000 compounds, 1.3% hits; note: % of control where 0% means no effect; nearly all actives have a fitted effect of over 60% in size
#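 HEK293T cells expressing luciferase-tagged ELG1 were treated with compound or DMSO for 16 hr at 37°C. Luciferase activity was then read after 30 min with ONE-Glo at room temperature; rising signal flags genetic stress.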
# Active calls of the source: *; ? = inconclusive; . = not tested or not shown. Calls come from the whole dose curve; as a rule, active = well fitted curve in the direction sought with a large enough effect; inconclusive = small, poorly fitted or top-dose-only effect, or another doubt; inactive = no such curve, though single readings can be large; an effect the other way counts as inactive or inconclusive. Potency is the fitted concentration of half-maximal effect.
SMILES,SMN2 splice enh,NPC1 promoter act,FLuc counter,p53 reactivation,Rab9 promoter act,ELG1 genotox
O=C(Cc1cccs1)NCc1ccccc1Br,.,?,19µM*,15%,4µM*,?
CCCCCC(=O)Nc1ccc2ccccc2c1,?,?,13µM*,?,?,?
Cc1nc(Cl)cc(N/N=C/c2ccc(O)cc2)n1,.,15%,21µM*,.,6%,?
O=C(c1cccc(C(F)(F)F)c1)C1CCCN(C(=O)/C=C/c2cnc[nH]2)C1 (stereo unspecified),.,-4%,4%,5%,1%,0%
CCCSc1nnc2[nH]c(=O)cc(C)n12,.,.,5%,.,.,.
Cc1ccnc(NC(=O)c2cc3ccccc3o2)c1,.,1.3µM*,0.27µM*,-16%,?,?
COCc1cc(C)nc2sc(C(=O)Nc3ccccc3OC)c(N)c12,.,-7%,17µM*,-25%,-1%,-1%
CC(C)c1ccc(OCC(=O)NC2=NCCS2)cc1,.,?,7.6µM*,17%,16%,27%
Cc1cc(SCc2ccc(Cl)cc2Cl)nc(=O)[nH]1,.,-12%,5%,-13%,-7%,0%
c1csc(-c2nc(CN3CCSCC3)cs2)c1,.,?,2.4µM*,0%,0.4µM*,2.6µM*
Cc1ccc2c(c1)COc1c3ccc(C(=O)N4CCOCC4)cc3nn1-2,.,2.5µM*,9.5µM*,24%,1.6µM*,16µM*
Cc1ccc(Nc2nnc(-c3ccc(C)c(S(=O)(=O)N4CCN(C)CC4)c3)c3ccccc23)c(C)c1,7%,.,-5%,.,.,.
O=C(Nc1ccc(S(=O)(=O)N2CCc3ccccc32)cc1)c1ccc2c(c1)OCO2,-31%,6%,-13%,2%,-11%,23µM*
Cc1occc1-c1nc(-c2ccccn2)no1,11µM*,?,4.8µM*,9%,1.6µM*,?
Cc1cc([N+](=O)[O-])ccc1NC(=O)/C=C/c1cccs1,16µM*,?,?,?,?,22%
Cc1ccc(C(=O)N/N=C\c2ccncc2)s1,.,21%,?,9%,22%,?
CCOC(=O)c1c(C)n(-c2ccc(C)cc2)c2c(C(C(C)=O)C(=O)O)c(Br)c(O)c(O)c12 (stereo unspecified),?,5%,-3%,-11%,2%,-1%
CCN(c1ccccc1)S(=O)(=O)c1ccc(NC(=O)c2cc(=O)c3ccc(C)c(C)c3o2)cc1,-3%,.,-4%,.,.,.
COC(=O)c1ccc(NC(=O)Nc2ccc([N+](=O)[O-])cc2)cc1,.,-1%,-19%,0%,1%,-8%
Cc1cc(C)c(NS(=O)(=O)c2ccc(NC(=O)c3cccs3)cc2)c(C)c1,-23%,0%,2%,-6%,-7%,-2%
Cn1c(Cc2ccccc2)nnc1SCC(=O)Nc1ccc(N2CCOCC2)cc1,.,9%,?,13%,5%,2%
CC(=O)N1CCC2(CC1)CCN(c1cccc(-c3ccccc3)c1)CC2,-47%,.,.,.,.,.
N/C(=N\OC(=O)Cc1ccc(-c2ccccc2)cc1)c1ccccn1,-33%,18%,?,?,5%,?
O=C(CSc1nc2ccccc2s1)N1CCN(C(=O)c2ccco2)CC1,-7%,16%,-4%,-9%,12%,2%
NNC(=O)c1ccc(-c2ccccc2F)cc1,.,1%,?,-3%,7%,-4%
SMILES,SMN2 splice enh,NPC1 promoter act,FLuc counter,p53 reactivation,Rab9 promoter act,ELG1 genotox
CC(=O)c1ccc(OCc2cc(C(=O)N3CCN(c4ccccc4)CC3C)no2)cc1 (stereo unspecified),.,1.6µM*,8.5µM*,?,1.3µM*,?
CCOC(=O)C1CCN(c2ncnc3c2[nH]c2cccc(OC)c23)CC1,5%,0%,-19%,-2%,5%,-16%
Cc1cc(=O)[nH]c2nnc(SCCC(C)C)n12,.,.,-19%,.,.,.
O=C(Nc1ccc(F)cc1)c1nc2c(nnn2Cc2cccc3ccccc23)c(=O)[nH]1,.,-4%,27µM*,3%,0%,-1%
CCN1CCN(c2ccc(NC(=O)c3cc4ccccc4cc3OC)cc2C)CC1,.,29%,8.5µM*,17%,?,?
Cc1ccc(C(=O)COC(=O)c2cc(-c3ccc(Cl)cc3)nc3ccccc23)cc1,3%,.,-10%,.,.,.
COc1ccc(C(=O)Nc2nnc(Cc3ccc(OC)c(OC)c3)s2)c(OC)c1,.,14%,27µM*,.,15%,12%
O=C(Oc1ccc(N2C(=O)CCC2=O)cc1)c1ccccc1Cl,0%,-5%,24µM*,-29%,0%,-5%
O=C(c1cc(-c2ccccc2)nc2ccccc12)N1CCOCC1,-12%,5%,?,9%,10%,0%
Cn1c(=NC(=O)C2CCCCC2)sc2cc([N+](=O)[O-])ccc21,.,19%,-6%,1%,?,13%
O=C(NCCSCc1ccccc1)C1CCN(S(=O)(=O)Cc2ccccc2)CC1,.,.,0%,.,.,.
CCC(=O)Nc1nc(C)c(-c2csc(Nc3cccc(O)c3)n2)s1,.,13%,11µM*,28µM*,2%,-9%
Cc1cc(C(=O)Nc2sc(C)c(-c3ccc(F)cc3)c2C(N)=O)no1,13%,3.2µM*,1.2µM*,?,3.2µM*,?
COc1cc(OC)cc(-c2nnc(Nc3nc4c(F)cccc4s3)o2)c1,2%,6%,?,-2%,5%,-15%
COc1ccc(C2CC(c3ccccc3)=NN2c2ccc(S(N)(=O)=O)cc2)cc1OC (stereo unspecified),-1%,-5%,-1%,1%,-3%,1%
O=C(N/N=C/c1ccccn1)c1cc(-c2cccc3ccccc23)n[nH]1,23%,7%,?,25%,3%,-4%
COc1ccc(OCCN2C(=O)c3ccccc3C2=O)cc1,4%,18%,?,?,?,13%
O=C(CSc1cccs1)Nc1ccc2ccccc2c1,9%,?,21µM*,26%,?,?
COCCCn1cnc2oc3nc4ccccc4nc3c2c1=O,10µM*,1.6µM*,7.6µM*,24%,0.63µM*,2.1µM*
COc1ccccc1C(=O)O/N=C(\N)c1ccc(Cl)cc1,?,?,21µM*,16%,28%,?
Cc1ccc2c(COC(=O)c3ccccc3Cl)cc(=O)oc2c1,.,?,0.85µM*,?,19%,15µM*
COc1ccccc1CNC(=O)Cn1c(=O)nc(-c2ccccc2)c2ccccc21,.,.,3%,.,.,.
CCC(=O)Nc1cccc(NC(=S)NC(=O)c2cc3ccccc3o2)c1,2.8µM*,1.1µM*,0.6µM*,25%,1.1µM*,23µM*
